# Compound activity as filed in PubChem BioAssay.
# A selection: hits, their analogues and other compounds. The true share with any hit is near 9%.
# HPGD block: qHTS Assay for Inhibitors of HPGD (15-Hydroxyprostaglandin Dehydrogenase) | 15-hydroxyprostaglandin dehydrogenase [NAD(+)] (Homo sapiens), P15428 | purified HPGD, NADH fluorescence kinetic, PGE2 substrate | Potency, µM, without a hit: at the top dose activity change, negative = inhibition, usual class: inhibitors | hit rate 4.3% among 150,000 | AID 894, 2007; active = well fitted inhibition curve with a large enough effect, not every such curve was filed as active; inconclusive = small, poorly fitted or top-dose-only effect, or another doubt; inactive = no such curve, though single readings can be large or run the other way; also: % is scaled to controls: 0 for no effect and ±100 for the full control effect
# Target sequence (P15428 whole entry, looked up): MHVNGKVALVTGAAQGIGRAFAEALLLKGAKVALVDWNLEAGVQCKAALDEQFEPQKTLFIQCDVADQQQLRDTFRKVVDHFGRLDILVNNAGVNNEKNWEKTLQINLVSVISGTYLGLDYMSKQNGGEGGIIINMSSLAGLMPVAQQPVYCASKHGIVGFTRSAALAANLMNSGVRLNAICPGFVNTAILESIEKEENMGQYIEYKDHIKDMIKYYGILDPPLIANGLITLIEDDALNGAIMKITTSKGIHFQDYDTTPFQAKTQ
#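 20 nM HPGD preincubated 15 min at room temperature with compound in 50 mM Tris-HCl pH 8, 0.01% Tween 20. Started with 1 mM NAD+ and 30 uM prostaglandin E2; NADH fluorescence (360/450 nm) read 5 times over 30-s intervals, last minus first.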
# ALDH1A1 inh: qHTS Assay for Inhibitors of Aldehyde Dehydrogenase 1 (ALDH1A1). Purified ALDH1A1, NADH fluorescence, propionaldehyde substrate. Potency, µM (highest dose often 75.3 µM), for inactives: at the top dose activity, negative = inhibition, actives largely listed as inhibitors. hit rate 7.3% among 220,000. AID 1030, 2008; active = well fitted inhibition curve with a large enough effect, not every such curve was filed as active; inconclusive = small, poorly fitted or top-dose-only effect, or another doubt; inactive = no such curve, though single readings can be large or run the other way;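 also: plate controls were no enzyme wells and a reference inhibitor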
# Target sequence (P00352 whole entry, looked up): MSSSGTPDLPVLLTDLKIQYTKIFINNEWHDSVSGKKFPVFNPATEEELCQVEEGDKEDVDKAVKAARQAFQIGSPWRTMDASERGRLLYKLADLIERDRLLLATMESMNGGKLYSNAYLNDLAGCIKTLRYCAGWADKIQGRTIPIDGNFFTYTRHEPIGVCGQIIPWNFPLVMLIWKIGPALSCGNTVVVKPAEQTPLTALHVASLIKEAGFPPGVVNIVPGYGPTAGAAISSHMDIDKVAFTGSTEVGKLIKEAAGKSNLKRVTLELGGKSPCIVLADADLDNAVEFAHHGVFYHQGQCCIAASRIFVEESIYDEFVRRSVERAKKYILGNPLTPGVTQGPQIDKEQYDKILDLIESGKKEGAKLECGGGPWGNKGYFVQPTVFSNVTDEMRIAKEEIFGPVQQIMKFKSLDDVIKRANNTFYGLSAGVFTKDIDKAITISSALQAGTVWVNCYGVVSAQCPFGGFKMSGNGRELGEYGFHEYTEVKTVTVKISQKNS
# KinaseGlo FLuc: Counterscreen for Luciferase (Kinase-Glo TM) Inhibition. Luciferin 4-monooxygenase (Photuris pensylvanica), Q27757. Potency, µM (top dose mostly 38.3 µM), inactives show at the top dose activity change, negative = inhibition, usual class: inhibitors. Kinase-Glo luciferase, ATP luminescence, 8 min. hit rate 0.28% among 200,000; also: % is scaled to controls: 0 for no effect and ±100 for the full control effect; nearly all actives have a fitted effect of over 60% in size
#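 Compound is pinned into ATP-containing buffer (10 uM ATP, imidazole pH 7.2, 7 mM MgCl2). Kinase-Glo luciferase reagent is then added. Light output is recorded following an 8-min room-temperature incubation.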
# HTT cytoprotect: qHTS Multiplex Assay to Identify Dual Action Probes in a Cell Model of Huntington: Cytoprotection (ATP); PC12 HTT-Q103 induced, cytoprotection, ATP luminescence, 40 h; Potency, µM (top dose mostly 56.4 µM), for the others: cytoprotection (ATP increase), most hits filed as activators; hit rate 0.14% among 230,000; AID 1471, 2008; also: % of control where 0% means no effect; nearly all actives have a fitted effect of over 45% in size
#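 Rat PC12, Q103 Htt exon1-GFP fusion, ecdysone promoter; tebufenozide inducer 100 nM final; compound titration; qHTS, 1500 cells/well; ATPlite luminescent read.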
# LMNA splice mod: qHTS Assay for Modulators of Lamin A Splicing | HeLa LMNA splicing GFP/RFP minigene ratio, 48 h | Potency, µM (titrated, usually from 46.1 µM), without a hit: at the top dose ratio change, negative = inhibition, actives largely listed as inhibitors | hit rate 0.01% among 200,000; active = well fitted inhibition curve with a large enough effect in the signal ratio, with a control signal flat, not every such curve was filed as active; inconclusive = small, poorly fitted or top-dose-only effect, or effect the other way, or a change in a side signal; the % refers to the signal ratio; also: % is scaled to controls: 0 for no effect and ±100 for the full control effect
#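 S3 HeLa cells stably expressing lamin A-EGFP splicing minigene plus DsRed2, 600 cells/well, 48 h compound exposure at 37C. Laser-scanning cytometry; analysed as GFP (500-530 nm)/RFP (575-640 nm) total intensity ratio; 0.5% DMSO vehicle.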
# HttQ103 aggreg: qHTS Multiplex Assay to Identify Dual Action Probes in a Cell Model of Huntington: Aggregate Formation (GFP) | hit rate 1.1% among 220,000 | AID 1688, 2009 | PC12 HttQ103-GFP aggregates, Acumen cytometry, 40 h | Potency, µM (titrated, usually from 46.1 µM), without a hit: at the highest dose activity change, negative = inhibition, usual class: inhibitors; also: % is scaled to controls: 0 for no effect and ±100 for the full control effect; nearly all actives have a fitted effect of over 60% in size
#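 Steps: seed 1500 PC12 HTTQ103-GFP cells/well; add tebufenozide, 100 nM final; add compound titration; add ATPLite reagent; quantify GFP aggregates by laser scanning cytometry.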
# * marks the source's active call; other numbers are inactive results; ? = inconclusive; nt = not tested or not shown; [ ] = another dose, or the depositor's remark. Unless noted, calls follow the shape of the dose curve; as a rule, active = well fitted curve in the direction sought with a large enough effect; inconclusive = small, poorly fitted or top-dose-only effect, or another doubt; inactive = no such curve, though single readings can be large; an effect the other way counts as inactive or inconclusive. Potency is read from the fitted curve at half-maximal effect.
SMILES,HPGD block,ALDH1A1 inh,KinaseGlo FLuc,HTT cytoprotect,LMNA splice mod,HttQ103 aggreg
CC(C)(C)c1nc(NCCN2CCOCC2)c2nnn(Cc3ccccc3Cl)c2n1,-19%,?,-2%,-3%,?,-1%
COc1cccc(-c2[nH]nc3c2C(c2ccsc2)C(C#N)=C(N)O3)c1 (configuration not stated),?,-5%,-1%,-16%,15%,10%
S=c1[nH]nc(COc2ccccc2)n1/N=C/c1cccnc1,14µM*,-13%,-1%,14%[0.074 µM],-4%,17%
CC1(C)CC(=O)C(C=NCC(N)=O)=C(O)C1,-2%,-18%,-7%,-63%,-9%,11µM*
CCOc1cc(CNCc2ccncc2)cc(Br)c1OCc1ccccc1F,-14%,8%,-2%,-56%,-1%,10µM*
O=C(NCCN1CCOCC1)c1ccc(CSc2nc3ccncc3n2Cc2ccc(F)cc2)cc1,nt,4%,nt,-37%,nt,7%
CCOc1ccc(-c2ccc(SCC(=O)N3CCN(c4ccccc4)CC3)nn2)cc1,-4%,18µM*,2%,-8%[10 µM],-2%,13%
Cc1ccc(C)c(-c2cc(C(=O)Nc3cccc(C(=O)O)c3)c3ccccc3n2)c1,nt,-9%,3%,5%,25%[46 µM],5%
Cc1ccc(N=Nc2c(N)[nH]n3c(=O)cc(-c4ccccc4)nc23)cc1,-22%,12%,-2%,-36%,-17%,?
CC(=O)OCCN(C)c1cc(SC(C)C)c2nonc2c1[N+](=O)[O-],nt,?,0%,15%,?,?
CCOCCOC(=O)COc1ccc2c(-c3ccccc3)cc(=O)oc2c1,25µM*,18µM*,-4%,29%[10 µM],-6%,-12%
CSc1nc2ccc(S(=O)(=O)N3CCCCC3)cc2s1,-1%,9%,-1%,3%,-14%,-14%
CCOC(=O)CSc1nnc2n1C(C)(C)Cc1ccccc1-2,-25%,11%,-2%,12%[10 µM],-4%,-10%
COc1ccc2c(Cl)c(C(=O)N/N=C3\CCCC(=O)C3)sc2c1,nt,4.5µM*,-2%,-48%,nt,-7%
Cc1ccc(SCCC(=O)N2CCCC2)cc1,14µM*,?,-2%,-5%,?,-20%
Cc1cc(/C=C2\Sc3ccccc3N2C)cc(C)[n+]1CC1CCCO1 (configuration not stated),nt,?,-3%,-62%[10 µM],10%[46 µM],2.8µM*
CC(=O)Nc1ccc(N2C(=O)CC(Sc3nc4ccccc4s3)C2=O)cc1 (configuration not stated),nt,0.71µM*,0%,-27%,nt,11%[9.22 µM]
CCOC(=O)C1CCCN(C2CC(=O)N(c3ccc(C)c(C)c3)C2=O)C1 (configuration not stated),-4%,10µM*,-1%,-14%,0%,-4%
Cc1cc(C(=O)CSc2nnc(-c3ccccc3)n2Cc2ccc3c(c2)OCO3)c(C)n1C,-10%,-2%,3%,-23%[0.074 µM],6%,10%
Cc1ccc(-n2nnnc2C(Cl)(Cl)c2nnnn2-c2ccc(C)cc2)cc1,3.5µM*,1.3µM*,-2%,-42%,-6%,?
CCOc1cccc(-c2nnc3n2N=C(c2cc(OC)ccc2OC)CS3)c1,25µM*,28µM*,3%,-48%[10 µM],?,-15%
Cc1ccc(/C=N/c2sc3c(c2C#N)CCC3)o1,16µM*,10µM*,11µM*,13%,6%,8%
CCOc1ccc(N2C(=O)Nc3ccccc3C2(O)C(=O)NCc2ccc(OC)cc2)cc1 (configuration not stated),nt,?,-6%,16%[10 µM],-2%[9.22 µM],0.71µM*
Cc1cc2occ(CC(=O)NCc3cccs3)c2cc1C(C)C,-8%,6%,2%,32%[0.074 µM],-9%,-14%
Cn1c(=O)c2c(nc(CN3CCOCC3)n2CC(=O)c2ccccc2)n(C)c1=O,nt,nt,nt,-10%[0.074 µM],nt,nt
SMILES,HPGD block,ALDH1A1 inh,KinaseGlo FLuc,HTT cytoprotect,LMNA splice mod,HttQ103 aggreg
C=CCn1c(-c2ccc(S(=O)(=O)N3CCOCC3)cc2)csc1=Nc1ccccc1,-18%,?,-2%,-19%,15%[0.0737 µM],?
CC(C)c1nnc(NC(=O)CS(=O)(=O)Cc2ccccc2)s1,nt,7.9µM*,7%,18%[10 µM],nt,4%[9.22 µM]
Cc1ccc(-n2c(-c3ccc(Br)cc3)c[n+]3c2CCc2ccc4cccnc4c2-3)cc1,-2%,6%,-5%,-111%,1%,1.8µM*
CN(C)c1ccc(C(=O)c2ccccc2)cc1,?,-11%,-7%,-39%,-6%,11%
COc1ccc(N2CCN(C(=O)c3ccc(NC(=O)c4nsc5ccccc45)cc3)CC2)cc1,nt,nt,nt,nt,-1%[46 µM],nt
Cc1nn(C(C)c2n[nH]c(=S)n2-c2cccc(Cl)c2)c(C)c1[N+](=O)[O-] (configuration not stated),22µM*,5%,6%,-3%[10 µM],2%,-8%
CN(C)/C=N/c1sc2c(c1C#N)CCC2,25µM*,10µM*,-6%,-18%[10 µM],5%,1%
Cc1cccc(N2CCN(C(=O)Cn3ncc4c([nH]c5ccccc54)c3=O)CC2C)c1 (configuration not stated),nt,nt,nt,nt,19%[46 µM],nt
CCOc1ccc(S(=O)(=O)Nc2ccc(S(=O)(=O)N3CCOCC3)cc2)cc1,-14%,?,2%,-8%,-1%,-14%
O=S(=O)(c1ccc(Br)cc1)c1cnc2ccccc2n1,nt,-1%,-4%,-146%,?,?
OC(COc1c(F)cc(Br)cc1F)CN1CCN(c2ccc(F)cc2)CC1 (configuration not stated),-13%,-8%,1%,-37%,?,-26%
O=C(CCCC1=NS(=O)(=O)c2ccccc2N1)N1CCN(c2ccc(Cl)cc2)CC1,0%,55%,11%,17%,?,-6%
CC(=O)Oc1cc(OC(C)=O)c2c(=O)c(-c3ccc4c(c3)OCCCO4)c(C)oc2c1,nt,nt,nt,0%[10 µM],nt,2%[9.22 µM]
O=C(NCCCN1CCCC1=O)c1ccccc1NS(=O)(=O)c1ccc(F)cc1,?,?,8%,2%[10 µM],-5%,6%
CC(/C=N/n1c(-c2ccco2)n[nH]c1=S)=C\c1ccccc1,2.5µM*,-5%,4%,28%[10 µM],2%,-9%
O=C1c2ccc3c4c(ccc(c24)C(=O)N1CCCCO)C(=O)N(CCCCO)C3=O,nt,?,-1%,-233%,?,5µM*
O=S(=O)(c1ccccc1)N1CCN(c2cc(-c3ccccc3)nc3ncnn23)CC1,-11%,?,-4%,-19%[10 µM],7%,11µM*
COc1ccc(NC(=O)/C=C/C(=O)O)c([N+](=O)[O-])c1,nt,19µM*,nt,5%[10 µM],nt,-3%[9.22 µM]
CC(C)=CCc1c(O)cc2occ(-c3ccc4c(c3)OCO4)c(=O)c2c1O,25µM*,-8%,-6%,nt,nt,nt
CCOC(=O)c1c(NC(=O)C2=C(C)NC(=S)NC2c2ccc(CC)cc2)sc(C)c1C (configuration not stated),?,28µM*,-2%,0%[10 µM],?,?
Cc1cccc(N2CCN(C(=O)CCS(=O)(=O)c3ccc(Br)cc3)CC2C)c1 (configuration not stated),nt,0%,-1%,?,nt,-16%
